Structures are written as SMILES. “And” between values parts separate entries of the source, which are not always exact repeats. Identical values can stand only once. The source made the active and inactive calls. Unless noted, no rule for the calls is given here.

These results are taken from PubChem BioAssay.

A short description of test [1]: P. berghei load reduction in hepatocytes – cell-based, HepG2, luciferase luminescence, HepG2 viability, primary screen (AID 624349; in the data active = parasite load remaining mostly below about 12%, no sharp cut-off; inactive = mostly above about 10%;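 also: 100% = mean of DMSO negative control wells on the same plate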). Conditions: P. berghei liver stage in HepG2, luciferase luminescence, concentration not given here; parasite load remaining: stronger effect = lower value; viability: measured here: HepG2 viability without parasites.
The nature of test [2]: signal quenchers or enhancers, Cy5 substrate/SSB – biochemical, NIH Clinical Collection, E. coli SSB, artefact control for HCV NS3 helicase inhibitor project (AID 743268). To be noted: Cy5-oligo bound E. coli SSB, fluorescence interference.
Test [3] has as its system Hepatitis C virus NS3 helicase. In words: blockers of NS3h binding to DNA – biochemical, fluorescence polarization, NIH Clinical Collection, primary screen (AID 743270). Conditions: NS3 helicase binding to Cy5-dT15 DNA, stronger effect = higher value, concentration not given here. For orientation: Polarisation of emitted light reports the rotation of a fluorescent probe.
For test [4], the target named is Single-stranded DNA-binding protein (Escherichia coli (strain K12)) (UniProt P0AGE0). The test is described as follows: SSB-ssDNA binding inhibitors – biochemical, fluorescence polarization, NIH Clinical Collection, counter-screen for HCV NS3 helicase inhibitor project (AID 743271; in the data active = inhibition above about 28%). To be noted: E. coli SSB-DNA binding, stronger effect = higher value, concentration not given here.

Test [5] is described as follows: compounds distorting NS3 helicase fluorescence signal – biochemical, NIH Clinical Collection, artefact control for HCV NS3 helicase inhibitor project (AID 743272).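 Also: HCV NS3 helicase with a Cy5 labelled single stranded DNA probe.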 Conditions: fluorescence interference counterscreen, HCV NS3 helicase assay; stronger effect = lower value. On the technique in general: A counterscreen serves to expose hits that act by an unwanted route or on another target.

A short description of test [6]: Wnt pathway potentiators raising nuclear beta-catenin – imaging, WNT3A-conditioned medium, mouse C2C12, NPC library, primary screen (AID 1117326; in the data active = nuclear beta-catenin stimulation mostly above about 4.2%, no sharp cut-off; inactive = mostly below about 10%). To be noted: stronger effect = higher value.
A short description of test [7]: stimulators of insulin release from INS-1E, primary screen, cell-based, 5 mM glucose, NPC library (AID 1117329;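 active = compound raises insulin release from rat beta cells at 5 mM glucose, no numeric limit stated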). Conditions: rat INS-1E insulin secretion, at 10 µM, stronger effect = higher value.
The nature of test [8]: growth inhibition of GSK3B-pretreated HCT116 cells – cell-based, CellTiter-Glo, 0.2 to 20 µM (AID 1117336;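 active = compounds lowering colon cancer cell viability after pretreatment blocking the GSK3B kinase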). Conditions: HCT116 viability after GSK3B inhibitor, at 20 µM, stronger effect = higher value.
The nature of test [9]: inhibition of endothelial tube formation, primary screen, imaging, VEGF stimulated, CD31 staining, tube area, NPC library (AID 1117340;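 active = compound that reduces growth-factor-driven endothelial tube area in a mixed cell culture, no cutoff stated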). To be noted: VEGF-stimulated ADSC/ECFC co-culture, at 10 µM, stronger effect = higher value.
Test [10] is described as follows: GLP1 release stimulators, primary, NCI-H716, NPC library (AID 1117341;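 active = compound raises GLP1 secretion from the human gut endocrine cells, with no numeric limit stated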). Conditions: NCI-H716 cells, at 10 µM, stronger effect = higher value.
A short description of test [11]: HCT116 colon cancer cell growth inhibition, primary screen, CellTiter-Glo luminescence, NPC library (AID 1117342;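 active = compounds that lower survival of HCT116 colon cancer cells in the luminescence readout, no numeric limit stated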). Conditions: at 20 µM (top of the series).
The nature of test [12]: reduced SW480 viability measured with CellTiter-Glo, NPC library, primary (AID 1117343;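 active = compounds that lower viability of the colon cancer cells in the luminescence readout, with no numeric limit stated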). Conditions: CellTiter-Glo luminescence; at 20 µM (top of the series). For orientation: In ATP-based viability assays light output follows the ATP content of the culture.
Test [13] in a line: NPC library primary testing for decreased DLD-1 cell viability via CellTiter-Glo (AID 1117346;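 active = compounds that lower survival of DLD-1 colon cancer cells in the luminescence readout, no cutoff given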). To be noted: DLD-1 viability, CellTiter-Glo luminescence; at 20 µM (top of the series).
Test [14] addresses 6-phosphogluconate dehydrogenase, decarboxylating (Homo sapiens) (UniProt P52209). In words: inhibition of human phosphogluconate dehydrogenase – biochemical, recombinant enzyme, NADPH absorbance, primary screen (AID 1159550;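 active = at least 20% inhibition of 6-phosphogluconate dehydrogenase activity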). To be noted: recombinant 6PGD, NADPH absorbance 341 nm; at 10 µM; stronger effect = higher value.
Test [15] is described as follows: viability loss with induced miR-34 in A549 – imaging, A549 dox-inducible miR-34, nuclei and caspase counts, primary screen (AID 1347080;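 active = compounds whose cell count with miR-34 switched on is under 0.7 times the count with it off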). Conditions: A549 miR-34 inducible, Hoechst nuclei count, 48 h.
The nature of test [16]: MELAS cybrid and Rieske KO viability enhancers – cell-based, MELAS cybrids, Rieske KO mouse fibroblasts, CellTiter-Glo, primary screen (AID 1508586;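 active = mean z-score across replicates of 1.96 or higher in either the MELAS or the Rieske mutant cell line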;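 also: z relative to plate mean and SD of compound and empty wells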). Conditions: low glucose.
In test [17] the target is NAD(+) hydrolase SARM1 (Homo sapiens) (UniProt Q6SZW1). In words: blocking NAD cleavage by SARM1 SAM-TIR – cell lysate, NAD-Glo luminescence (AID 1508614;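 active = compound whose remaining NAD level is above about 45 nM, limit read from the data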;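 also: higher remaining NAD means stronger inhibition of SARM1 NADase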). To be noted: SAM-TIR HEK293T lysate NADase, at 1 µM, stronger effect = higher value.
For test [18], the target named is Mitogen-activated protein kinase 7 (Homo sapiens) (UniProt Q13164). The test is described as follows: Gal4-ERK5 driven luciferase induction – cell-based, HTS, primary screen (AID 1508626;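 active = luciferase signal above three times the same-plate solvent-only control wells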;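 also: luciferase driven by Gal4-ERK5 fusion binding five Gal4 sites before minimal TATA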). To be noted: HeLa Gal4-ERK5 transactivation, 18 h, at 5 µM, stronger effect = higher value.
A further test relates to F380Y. In words: BK channel mutant inhibitors and activators – cell-based, U2OS BacMam, thallium flux, beta subunits, selectivity assay, profiling panel (AID 1259406;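 active = thallium flux through the channel raised or lowered by more than 3 SD from vehicle-only wells, actives on both sides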;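 also: initial slope of Thallos dye fluorescence rise after thallium is added; log ratio against the mean of 0.3% DMSO vehicle wells on the same plate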). To be noted: U2OS BacMam BK variants, at 30 µM.
The nature of test [19]: EMT-state selective cytotoxicity in co-culture – imaging, PC-3E GFP, TEM4-18 mCherry, primary screen (AID 1345086;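 active = compounds killing one labelled cell type while sparing the other, by normalised counts and ratio limits, not self-fluorescent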;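 as to all read-outs here: cells exposed to compound for 72 h before imaging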;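 as to red/green cell ratio (normalised): normalised mesenchymal count divided by normalised epithelial count so high means epithelial killing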). To be noted: PC-3E GFP / TEM4-18 mCherry co-culture, imaging cell counts, at 1 µM; for red/green cell ratio (normalised): actives lie on both sides, counts scaled to control wells, 1 = unselective.
Setting [20] is: MELAS cybrid survival, CellTiter-Glo 48 h, stronger effect = higher value.
[21] abbreviates: Rieske KO mouse fibroblast survival, CellTiter-Glo 72 h.
The mark [22] stands for this setting: measured here: epithelial PC-3E GFP cell survival.
Where [23] appears, read: measured here: mesenchymal TEM4-18 mCherry cell survival.

Sequence of Mitogen-activated protein kinase 7 (Homo sapiens) (Q13164 whole entry, looked up, the tested form may be a part): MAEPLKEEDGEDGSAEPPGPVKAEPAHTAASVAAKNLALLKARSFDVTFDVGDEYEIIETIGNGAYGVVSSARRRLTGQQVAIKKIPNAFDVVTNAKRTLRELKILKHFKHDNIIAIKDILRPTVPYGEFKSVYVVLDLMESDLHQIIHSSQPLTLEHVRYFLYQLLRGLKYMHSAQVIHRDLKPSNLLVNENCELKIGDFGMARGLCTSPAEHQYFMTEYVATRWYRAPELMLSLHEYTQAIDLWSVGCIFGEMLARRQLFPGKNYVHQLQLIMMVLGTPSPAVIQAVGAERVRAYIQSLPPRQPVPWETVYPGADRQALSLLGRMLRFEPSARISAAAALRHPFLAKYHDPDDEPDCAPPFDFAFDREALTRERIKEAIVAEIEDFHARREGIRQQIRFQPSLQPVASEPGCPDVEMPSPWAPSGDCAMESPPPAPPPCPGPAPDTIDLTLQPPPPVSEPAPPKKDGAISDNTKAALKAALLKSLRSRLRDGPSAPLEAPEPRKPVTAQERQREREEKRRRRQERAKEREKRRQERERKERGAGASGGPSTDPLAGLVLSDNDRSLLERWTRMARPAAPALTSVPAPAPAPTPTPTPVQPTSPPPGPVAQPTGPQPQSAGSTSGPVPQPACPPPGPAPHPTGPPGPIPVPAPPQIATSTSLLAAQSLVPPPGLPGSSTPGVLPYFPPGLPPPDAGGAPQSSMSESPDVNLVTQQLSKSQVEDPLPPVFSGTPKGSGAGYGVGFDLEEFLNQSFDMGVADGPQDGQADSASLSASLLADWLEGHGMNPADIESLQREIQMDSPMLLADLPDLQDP
Sequence of NAD(+) hydrolase SARM1 (Homo sapiens) (Q6SZW1 whole entry, looked up, the tested form may be a part): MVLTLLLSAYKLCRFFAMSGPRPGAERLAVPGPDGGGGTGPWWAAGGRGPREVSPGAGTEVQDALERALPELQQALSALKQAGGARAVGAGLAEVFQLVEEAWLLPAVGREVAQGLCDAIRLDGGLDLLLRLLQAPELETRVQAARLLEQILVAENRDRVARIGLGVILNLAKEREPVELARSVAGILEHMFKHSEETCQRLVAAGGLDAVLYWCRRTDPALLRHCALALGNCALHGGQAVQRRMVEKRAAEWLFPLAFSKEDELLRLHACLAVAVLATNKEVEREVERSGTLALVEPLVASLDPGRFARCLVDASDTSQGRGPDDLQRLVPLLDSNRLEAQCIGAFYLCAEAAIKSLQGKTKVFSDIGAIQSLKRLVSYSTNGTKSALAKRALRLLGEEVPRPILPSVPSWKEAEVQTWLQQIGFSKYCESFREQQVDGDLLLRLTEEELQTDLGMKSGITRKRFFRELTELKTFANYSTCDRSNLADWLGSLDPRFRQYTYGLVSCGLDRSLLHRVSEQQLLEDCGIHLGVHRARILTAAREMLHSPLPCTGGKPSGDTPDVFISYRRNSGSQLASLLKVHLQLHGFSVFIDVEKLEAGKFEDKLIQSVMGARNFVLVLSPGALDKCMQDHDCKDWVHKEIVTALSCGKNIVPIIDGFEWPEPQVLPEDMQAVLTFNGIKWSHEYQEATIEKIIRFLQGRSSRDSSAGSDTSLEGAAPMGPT
Sequence of 6-phosphogluconate dehydrogenase, decarboxylating (Homo sapiens) (P52209 whole entry, looked up): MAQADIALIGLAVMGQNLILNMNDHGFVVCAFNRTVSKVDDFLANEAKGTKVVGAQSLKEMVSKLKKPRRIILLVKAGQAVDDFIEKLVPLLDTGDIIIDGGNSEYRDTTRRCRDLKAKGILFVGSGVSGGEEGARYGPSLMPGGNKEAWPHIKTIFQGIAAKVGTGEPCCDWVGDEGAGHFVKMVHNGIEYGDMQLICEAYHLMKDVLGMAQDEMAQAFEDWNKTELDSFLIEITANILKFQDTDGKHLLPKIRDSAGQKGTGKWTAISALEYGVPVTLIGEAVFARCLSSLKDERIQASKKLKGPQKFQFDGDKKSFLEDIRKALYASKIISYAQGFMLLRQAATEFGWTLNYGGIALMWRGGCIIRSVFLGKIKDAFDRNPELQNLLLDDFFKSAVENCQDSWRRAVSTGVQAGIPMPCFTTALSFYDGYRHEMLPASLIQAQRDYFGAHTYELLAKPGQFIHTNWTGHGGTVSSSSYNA

By viability is commonly meant a per cent measure of how many cells are alive, often set against a control. A word on the inhibition: it is the change of the read-out against control, counted positive when it falls. With `C#C[C@]1(O)CC[C@H]2[C@@H]3CCC4=CC(=O)CC[C@@H]4[C@H]3CC[C@@]21CC`, in test [1], the parasite load remaining is 51.8% (inactive) and 75.6% (inactive) and 14.7% (inactive). The viability in test [1] is 93.6% and 73.1% and 73.5%. Besides, the fluorescence ratio is 1.02 (inactive) in [2] and 0.96 (inactive) in test [5]. Further, the inhibition in test [3] was -3.56% (inactive); in [4] it was -0.1% (inactive); in test [14], -0.702% (inactive). For the same molecule, the nuclear beta-catenin stimulation was 2.2% (inactive) in test [6] (at 10 µM) and -0.1% in test [6] (stimulation, at 2 µM). In test [7], the insulin secretion stimulation is -1.1% (inactive). Also, in test [8], the viability decrease was -54.4% (inactive). In addition, in [9], the tube area decrease is 0.1% (inactive). Besides, in test [10], the GLP1 secretion stimulation was 4.1% (inactive). The inhibition of viability in test [11] was -5.1% (inactive). Also, the viability decrease (inhibition) in [12] is 4.3% (inactive); in test [13] it was -24.6% (inactive). Further, the fold change in test [15] (stronger effect = lower value, cell number ratio, induced over uninduced) was 0.855 (inactive) and 0.976 (inactive) and 0.873 (inactive); in test [15] (measured here: relative caspase fold change +Dox/-Dox), 1.39 and 1.03 and 0.879. The cell count in test [15] (measured here: total cells with miR-34 induction, stronger effect = lower value) is 8700 and 5730 and 8530; in test [15] (measured here: total cells without miR-34 induction), 10200 and 5870 and 9770. The z-score is 1.16 (inactive) and 0.00976 (inactive) in test [16] (setting [20]); 1.41 and 0.657 in test [16] (setting [21]). The remaining NAD in test [17] was 10 nM (inactive). For the same molecule, the luciferase signal in test [18] was 44 AU (inactive). The log fold change Tl+ flux with F380Y is 0.0315 (inactive).
In the case of `NC(N)=NC(=O)c1nc(Cl)c(N)nc1N`, the fluorescence ratio in test [2] is 0.95 (inactive); in [5], 0.9 (inactive). Besides, the inhibition in test [3] is 6.73% (inactive); in [4], 13.8% (inactive); in [14], 7.13% (inactive). The nuclear beta-catenin stimulation in [6] (at 10 µM) was 0.7% (inactive); in [6] (stimulation, at 2 µM), -2%. Moreover, the insulin secretion stimulation in test [7] was 4.35% (inactive). Further, the viability decrease in [8] was 3.2% (inactive). The tube area decrease in test [9] is 1.1% (inactive). In test [10], the GLP1 secretion stimulation is 2% (inactive). For the same molecule, the inhibition of viability in test [11] was 3% (inactive). Moreover, the viability decrease (inhibition) in [12] is 1.8% (inactive); in [13], -11.5% (inactive). Further, in test [19], the red/green cell ratio (normalised) is 0.85 (inactive). Also, the normalised cell number in [19] (setting [22]) was 1.29; in [19] (setting [23]), 1.1. The z-score was -0.14 (inactive) and -0.352 (inactive) and 0.738 (inactive) in [16] (setting [20]); 0.245 and 0.664 and 0.681 in test [16] (setting [21]). Also, in test [17], the remaining NAD was 10 nM (inactive). Moreover, in [18], the luciferase signal is 44 AU (inactive). Also, the log fold change Tl+ flux with F380Y is -0.00821 (inactive).
For `CNCCCC12CCC(c3ccccc31)c1ccccc12`, the fluorescence ratio in [2] was 0.97 (inactive); in test [5] it was 0.83 (inactive). In addition, the inhibition in test [3] is -1.98% (inactive); in test [4] it was -1.64% (inactive); in test [14], 8.09% (inactive). The nuclear beta-catenin stimulation was 1.9% (inactive) in test [6] (at 10 µM) and -0.1% in test [6] (stimulation, at 2 µM). Besides, the insulin secretion stimulation in test [7] is 12.2% (inactive). The viability decrease in [8] is 55.6% (active). Also, in test [9], the tube area decrease was 12.2% (inactive). In test [10], the GLP1 secretion stimulation was 4.8% (inactive). The inhibition of viability in test [11] was 87.4% (active). The viability decrease (inhibition) in [12] is 121% (active); in test [13], 68.3% (active). Also, in [19], the red/green cell ratio (normalised) was 0.89 (inactive). The normalised cell number in [19] (setting [22]) amounted to 1.11; in [19] (setting [23]), 0.98. For the same molecule, the z-score in [16] (setting [20]) was -0.365 (inactive) and 0.126 (inactive) and 0.618 (inactive); in test [16] (setting [21]) it was 0.802 and 0.382 and 0.29. In addition, in [17], the remaining NAD was 10 nM (inactive). In [18], the luciferase signal was 48 AU (inactive). The log fold change Tl+ flux with F380Y was 0.104 (inactive).
